Screening data as filed in PubChem.
Shown are actives, neighbours in structure and some others; about 6.8% of the full set was active somewhere.
C diff HTS: C. difficile growth inhibition. Clostridium difficile clinical isolate growth, OD600, 24 h; hits give low values. growth activity, negative = inhibition, % at 16 µg/mL (by protocol). 0.25% of 86,000 active;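 active = mean growth activity at or below -80% and every replicate also at or below -80%; inconclusive = mean at or below -80% but some replicate above -80%; inactive = mean growth activity above -80%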;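 also: 0% = DMSO wells and -100% = levofloxacin 16 µg/mL wells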
T cruzi growth-1: inhibitors of T. cruzi proliferation; T. cruzi beta-gal in NIH3T3, GalScreen luminescence, 90 h; inhibition, % at 8.34 µM; 5.9% of 77,000 active; AID 624255;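 active = mean inhibition above about 93%, with at least 55% of replicates each passing it, limit read from the data, passing the limit was not always enough; inconclusive = only one of those two conditions holds; inactive = neither condition holds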
Pf Dd2 inh: blocks growth of Plasmodium falciparum Dd2 parasites | P. falciparum Dd2 growth, SYBR Green, 72 h; hits give low values | 2.3% of 94,000 active | activity change, % at 10 µM; in the data active = activity change below about -80%; inconclusive = no clear call, values can overlap the other calls
T cruzi growth-2: inhibitors of T. cruzi proliferation. shares compounds with T cruzi growth-1. T. cruzi beta-gal in NIH3T3, GalScreen luminescence, 90 h. inhibition, % at 8.35 µM. 72% of 5,600 active;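 active = mean replicate inhibition above about 95% and at least 55% of replicates individually reaching it, limit read from the data; inconclusive = only one of the two criteria is met; inactive = neither criterion is met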
T cruzi growth-3: blocks T. cruzi growth in NIH3T3 host cells | inhibition, % at 2.09 µM | 21% of 5,600 active | shares compounds with T cruzi growth-1 | AID 651740 | T. cruzi beta-gal in NIH3T3, GalScreen luminescence, 90 h;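 active = mean inhibition above about 95%, with at least 55% of replicates also reaching it, limit read from the data; inconclusive = meets just one of the two conditions; inactive = meets neither condition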;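 also: plate controls were neutral control median for no effect and positive control median for full effect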
3T3 cytotox: cytotoxicity in mouse NIH/3T3 fibroblasts | shares compounds with T cruzi growth-1 | NIH/3T3 viability, CellTiter-Glo ATP luminescence, 90 h | cytotoxicity (signal decrease), % at 8.35 µM | 14% of 5,600 active | AID 651742;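 active = mean signal decrease across replicates above about 35% based on untreated-well scatter, with enough replicates individually passing, limit read from the data; inconclusive = no rule stated though some were filed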;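 also: 0% = median of neutral control wells and 100% = median of positive control wells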
3T3 cytotox 2: kills mouse NIH/3T3 fibroblasts. shares compounds with T cruzi growth-1. NIH/3T3 viability, CellTiter-Glo ATP luminescence, 90 h. inhibition, % at 24.9 µM. 56% of 5,600 active. AID 651744;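 active = mean loss of cell viability signal at or above a set limit, and enough replicates individually reaching it; inconclusive = meets only the mean limit or only the replicate share; inactive = meets neither condition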;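 also: 0% = median of neutral control wells and 100% = median of positive control wells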
The depositor's hits bear a star; ? = inconclusive; . = no result given.

SMILES | C diff HTS | T cruzi growth-1 | Pf Dd2 inh | T cruzi growth-2 | T cruzi growth-3 | 3T3 cytotox | 3T3 cytotox 2
COc1ccc2c3c([nH]c2c1)[C@H](CO)N(Cc1cccnc1)CC31CCN(C(=O)c2cccnc2)CC1 | 7 | . | -21 | . | . | . | .
O=C(C[C@@H]1CC[C@H]2[C@@H](COC[C@@H](O)CN2S(=O)(=O)c2ccccc2)O1)Nc1ccc(-c2ccccc2)cc1 | . | 97* | -10 | 106* | 71 | 13 | 92*
C[C@H](CO)N1C[C@H](C)[C@@H](CN(C)C(=O)Nc2ccc(C(F)(F)F)cc2)Oc2ccc(NC(=O)Nc3ccc4c(c3)OCO4)cc2CC1=O | 10 | 30 | -23 | . | . | . | .
CO[C@H]1CN(C)C(=O)c2ccc(NS(=O)(=O)C3CCCCC3)cc2OC[C@@H](C)NC[C@H]1C | . | -31 | 11 | . | . | . | .
C[C@@H]1CCCCO[C@@H](CN(C)CC2CCCCC2)[C@H](C)CN([C@@H](C)CO)C(=O)c2cc(NC(=O)c3ccccc3)ccc2O1 | 14 | -9 | -46 | . | . | . | .
C[C@@H]1CN([C@@H](C)CO)C(=O)c2c(c3ccccc3n2C)-c2ccccc2CO[C@H]1CN(C)C | -10 | ? | -17 | ? | 44 | 16 | 31
COc1cccc(S(=O)(=O)N(C)C[C@@H]2Oc3cc(C#CCC(C)C)ccc3S(=O)(=O)N([C@@H](C)CO)C[C@@H]2C)c1 | 28 | ? | -72 | ? | 112* | 5 | 9
COc1ccc(S(=O)(=O)N(C)C[C@H]2OCCCC[C@H](C)Oc3ccc(NC(=O)NC4CCCCC4)cc3C(=O)N([C@H](C)CO)C[C@@H]2C)cc1 | -1 | 104* | -64 | 112* | 7 | 0 | 2
C[C@H]1CN([C@@H](C)CO)C(=O)Cc2cc(NC(=O)Nc3ccc4c(c3)OCO4)ccc2O[C@@H]1CN(C)C(=O)Nc1cccc2ccccc12 | -2 | 4 | 14 | . | . | . | .
O=C(C[C@H]1CC[C@H]2[C@@H](COC[C@H](O)CN2C(=O)c2ccccc2F)O1)NCc1ccc(-c2ccccc2)cc1 | -3 | . | -55 | . | . | . | .
C[C@H]1CN([C@@H](C)CO)C(=O)Cc2cc(NC(=O)Nc3ccc(C(F)(F)F)cc3)ccc2O[C@H]1CN(C)CC1CCCCC1 | 42 | 23 | -16 | . | . | . | .
CN1C(=O)c2cc(NC(=O)Cc3cccs3)ccc2OC[C@@H]2O[C@H](CC(=O)N[C@H]3CCN(Cc4ccccc4)C3)CC[C@@H]21 | -8 | 94 | . | . | . | . | .
COc1ccc(-c2ccc([C@H]3[C@@H](CO)N4CCCCN(CC5CCOCC5)C[C@H]34)cc2)cc1 | -9 | 101* | -32 | 94 | 67 | 19 | 96*
CC(C)NC(=O)Nc1ccc2c(c1)C(=O)N([C@H](C)CO)C[C@@H](C)[C@@H](CN(C)C(=O)Nc1ccc3c(c1)OCO3)O2 | 23 | 5 | 9 | . | . | . | .
C[C@H]1CN([C@@H](C)CO)C(=O)Cc2cc(NS(C)(=O)=O)ccc2O[C@@H]1CN(C)Cc1ccc(Cl)c(Cl)c1 | 5 | 70 | -32 | . | . | . | .
O=C(C[C@H]1CC[C@@H]2NC[C@H](O)COC[C@H]2O1)Nc1ccccc1 | . | 15 | 3 | . | . | . | .
COc1ccc(S(=O)(=O)N(C)C[C@H]2Oc3ccc(NC(=O)Nc4ccc(F)cc4)cc3C(=O)N([C@@H](C)CO)C[C@@H]2C)cc1 | . | -18 | -23 | . | . | . | .
O=C(C[C@H]1C=C[C@H](NC(=O)c2ccncc2)[C@H](CO)O1)NCCc1ccncc1 | -1 | . | . | . | . | . | .
C[C@@H]1CCCCO[C@@H](CN(C)C)[C@@H](C)CN([C@@H](C)CO)C(=O)c2cc(NS(=O)(=O)c3ccccc3)ccc2O1 | 1 | 32 | 2 | . | . | . | .
COc1ccccc1S(=O)(=O)N[C@H]1CC[C@H](CCn2cc(C3CCCCC3)nn2)O[C@@H]1CO | . | -8 | 23 | . | . | . | .
C[C@@H]1CN([C@@H](C)CO)C(=O)c2cc(NS(=O)(=O)c3ccccc3)ccc2O[C@@H](C)CCCCO[C@@H]1CN(C)C(=O)Nc1ccc(C(F)(F)F)cc1 | 2 | ? | -76 | 104* | 74 | 20 | 43*
C[C@@H]1CCCCO[C@@H](CN(C)C(=O)NC2CCCCC2)[C@H](C)CN([C@@H](C)CO)C(=O)c2cc(NS(=O)(=O)c3ccccc3)ccc2O1 | 6 | ? | -29 | . | . | . | .
CC(C)CC#Cc1ccc2c(c1)O[C@H](CN(C)Cc1ccc3c(c1)OCO3)[C@H](C)CN([C@H](C)CO)S2(=O)=O | 20 | 89 | -33 | . | . | . | .
CCCC#Cc1cnc2c(c1)C(=O)N([C@H](C)CO)C[C@H](C)[C@@H](CN(C)C(=O)Nc1cc(F)ccc1F)O2 | -18 | . | -63 | . | . | . | .
O=C(C[C@H]1CC[C@@H]2[C@H](COC[C@@H](O)CN2CCc2ccccc2)O1)NCc1ccccc1 | -4 | -9 | -19 | . | . | . | .
SMILES | C diff HTS | T cruzi growth-1 | Pf Dd2 inh | T cruzi growth-2 | T cruzi growth-3 | 3T3 cytotox | 3T3 cytotox 2
COc1ccc(C#Cc2cnc3c(c2)C(=O)N([C@H](C)CO)C[C@H](C)[C@H](CN(C)S(=O)(=O)c2ccccc2)O3)cc1OC | 5 | 30 | -76 | . | . | . | .
COc1ccc(S(=O)(=O)N(C)C[C@H]2OCCCC[C@H](C)Oc3ccc(NS(=O)(=O)c4ccc(C)cc4)cc3C(=O)N([C@@H](C)CO)C[C@@H]2C)cc1 | 2 | ? | -68 | 101* | 78 | 7 | -2
O=S(=O)(c1ccccc1)N1CC[C@@H]2[C@H](CO)Nc3ccc(-c4ccccc4F)cc3[C@@H]21 | 66 | 109* | 27 | 90 | 97* | 23 | 52*
CC=Cc1ccc2n(c1=O)C[C@@H]1[C@@H](CO)[C@H](C(=O)NCCCN(C)C)[C@H]2N1C(=O)c1ccccc1 (mixture of isomers) | -3 | . | 17 | . | . | . | .
Cc1ccc(S(=O)(=O)N(C)C[C@@H]2OCCCC[C@H](C)Oc3ccc(NC(=O)Cc4ccccc4)cc3C(=O)N([C@H](C)CO)C[C@@H]2C)cc1 | . | 112* | -76 | 101* | 30 | -21 | ?
C[C@H](CO)N1C[C@H](C)[C@H](CN(C)C)Oc2cc(C#CC(C)(C)O)ccc2S1(=O)=O | 6 | -11 | . | . | . | . | .
O=C(C1CCC1)N1CCCCN2[C@H](CO)[C@@H](c3ccc(C#CC4CCCC4)cc3)[C@H]2C1 | 12 | ? | -52 | 87 | 39 | 12 | 104*
COc1ccc(C(=O)N2C[C@H]3[C@@H](c4ccccc42)[C@H](CO)N3Cc2ccc3c(c2)OCO3)cc1 | 10 | ? | -9 | 75 | 1 | -7 | 33*
OC[C@@H]1[C@H](c2ccc(-c3ccccc3F)cc2)[C@H]2CN(Cc3cncnc3)CCCCN12 | -11 | 110* | -18 | 100* | 89 | 22 | 38*
COc1cccc(-c2ccc([C@H]3[C@@H](CO)N4CCCCN(CC5CCOCC5)C[C@@H]34)cc2)c1 | 5 | 68 | -3 | . | . | . | .
